For 51 compounds, Potency results are on record in PubChem BioAssay AID504333 (National Center for Advancing Translational Sciences (NCATS), 2011).

Screen size: about 360,000 compounds; about 16,000 (4.4%) were called active. A call without a number means that no potency is given here. About 9% were inconclusive and are not listed. For the sample, actives were picked, then their nearest neighbours and some compounds at random. A number with no mark means an inactive call. The call rests on the fitted dose curve; in most records, active means well fitted inhibition curve with a large enough effect; inconclusive means small, poorly fitted or top-dose-only effect; inactive means no such curve, though single readings can be large or run the other way.
Potency means the concentration at half of the fitted maximal effect.

Sequence of Bromodomain adjacent to zinc finger domain protein 2B (Homo sapiens) (Q9UIF8 whole entry, looked up, the tested form may be a part): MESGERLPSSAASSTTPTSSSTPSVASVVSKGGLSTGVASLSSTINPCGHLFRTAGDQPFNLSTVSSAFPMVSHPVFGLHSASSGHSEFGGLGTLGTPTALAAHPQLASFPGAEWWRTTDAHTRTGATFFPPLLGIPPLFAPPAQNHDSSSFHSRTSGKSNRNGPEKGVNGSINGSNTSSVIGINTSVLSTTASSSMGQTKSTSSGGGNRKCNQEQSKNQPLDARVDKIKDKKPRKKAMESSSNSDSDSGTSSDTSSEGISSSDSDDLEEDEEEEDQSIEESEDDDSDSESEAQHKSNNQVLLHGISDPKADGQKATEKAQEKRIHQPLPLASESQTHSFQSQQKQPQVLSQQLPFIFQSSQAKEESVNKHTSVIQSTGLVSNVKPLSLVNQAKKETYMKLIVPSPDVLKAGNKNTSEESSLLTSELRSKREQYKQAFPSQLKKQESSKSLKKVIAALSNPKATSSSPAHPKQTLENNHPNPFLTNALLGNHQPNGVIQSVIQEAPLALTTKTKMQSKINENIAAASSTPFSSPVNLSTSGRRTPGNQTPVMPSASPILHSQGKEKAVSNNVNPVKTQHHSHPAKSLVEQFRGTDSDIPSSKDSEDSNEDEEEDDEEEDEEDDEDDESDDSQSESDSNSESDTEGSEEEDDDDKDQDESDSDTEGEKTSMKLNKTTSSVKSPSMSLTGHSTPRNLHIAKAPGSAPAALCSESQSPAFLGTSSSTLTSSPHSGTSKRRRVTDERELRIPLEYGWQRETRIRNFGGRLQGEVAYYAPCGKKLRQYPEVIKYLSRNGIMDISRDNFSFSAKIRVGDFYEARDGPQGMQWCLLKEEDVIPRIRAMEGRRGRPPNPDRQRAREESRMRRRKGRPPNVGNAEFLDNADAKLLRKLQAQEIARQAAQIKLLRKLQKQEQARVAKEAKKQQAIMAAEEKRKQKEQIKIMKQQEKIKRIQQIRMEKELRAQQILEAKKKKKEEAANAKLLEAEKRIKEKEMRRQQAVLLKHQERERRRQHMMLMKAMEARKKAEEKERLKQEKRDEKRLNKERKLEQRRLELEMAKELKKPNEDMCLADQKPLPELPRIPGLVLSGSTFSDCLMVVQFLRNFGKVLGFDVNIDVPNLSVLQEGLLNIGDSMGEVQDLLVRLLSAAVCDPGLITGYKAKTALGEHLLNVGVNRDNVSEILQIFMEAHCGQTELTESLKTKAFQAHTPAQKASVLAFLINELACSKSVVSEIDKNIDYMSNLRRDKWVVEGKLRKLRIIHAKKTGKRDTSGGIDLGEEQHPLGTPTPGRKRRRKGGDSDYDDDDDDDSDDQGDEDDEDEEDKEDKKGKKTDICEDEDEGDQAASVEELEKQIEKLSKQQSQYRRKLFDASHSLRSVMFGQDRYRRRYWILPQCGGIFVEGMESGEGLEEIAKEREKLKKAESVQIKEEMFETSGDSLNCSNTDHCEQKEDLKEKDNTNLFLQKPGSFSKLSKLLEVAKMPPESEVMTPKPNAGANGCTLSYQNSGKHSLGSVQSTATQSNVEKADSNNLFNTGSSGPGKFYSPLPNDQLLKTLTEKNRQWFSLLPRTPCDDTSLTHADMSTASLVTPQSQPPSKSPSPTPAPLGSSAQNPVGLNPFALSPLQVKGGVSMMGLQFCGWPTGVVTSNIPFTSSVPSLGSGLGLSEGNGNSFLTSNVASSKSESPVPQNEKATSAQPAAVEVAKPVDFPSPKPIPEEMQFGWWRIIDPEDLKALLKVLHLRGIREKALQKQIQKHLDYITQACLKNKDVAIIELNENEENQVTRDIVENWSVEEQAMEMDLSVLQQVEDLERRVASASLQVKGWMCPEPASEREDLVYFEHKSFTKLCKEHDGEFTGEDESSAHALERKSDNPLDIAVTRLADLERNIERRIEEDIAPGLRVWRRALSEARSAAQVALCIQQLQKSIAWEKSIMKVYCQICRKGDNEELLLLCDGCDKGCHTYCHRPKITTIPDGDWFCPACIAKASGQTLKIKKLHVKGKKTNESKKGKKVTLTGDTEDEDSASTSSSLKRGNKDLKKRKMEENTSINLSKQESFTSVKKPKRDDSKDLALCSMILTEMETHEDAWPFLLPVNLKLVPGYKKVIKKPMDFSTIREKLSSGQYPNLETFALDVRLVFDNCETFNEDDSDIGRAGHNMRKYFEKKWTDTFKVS

For the test, the target named is Bromodomain adjacent to zinc finger domain protein 2B (Homo sapiens) (UniProt Q9UIF8). Description: qHTS Assay for Inhibitors of BAZ2B. Further: nearly all actives have a fitted effect of over 60% in size. The conditions noted are these: AlphaScreen BAZ2B-H3K14Ac peptide displacement; series mostly up to 114 µM. From the text:
BAZ2B (bromodomain adjacent to zinc finger domain, 2B) belongs to a family of ubiquitously expressed bromodomain containing proteins, which biological function has not yet been elucidated. […] The interaction of BAZ2B with ISWI mediated by the BAZ1 motif has recently been described. […] The protocol is based on the AlphaScreen (PerkinElmer) displacement assay developed by NCGC [5], but uses the peptide ligand Biot-H3K14Ac, a high affinity binding partner for BAZ2B, in an AlphaScreen format. Although AlphaScreen has significant advantages with its utility in a variety of epigenetic target assays, the primary screening data provided in this deposition should be used with caution due to the prevalence of screening artifacts. The top compound concentration tested was 110uM in this assay, which increases number of actives and potential artifacts. An AlphaScreen counterscreen is highly recommended to be run against any putative actives to eliminate non-specific artifacts. Alternatively, one can use other AlphaScreen assays in PubChem to filter out promiscuous hits. Eberharter, A. et al. ACF1 improves the effectiveness of nucleosome mobilization by ISWI through PHD-histone contacts. The EMBO journal 23, 4029-4039. 2004. PMID: 15457208 [2] Jones, M.H. et al. A novel family of bromodomain genes. Genomics 63, 40-45. 2000. PMID: 10662543 [3] Yasgar, et al. Compound Management for Quantitative High-Throughput Screening. JALA. 2008 Apr;13(2):79-89. PMID: 18496600 [4] Inglese, et al. Quantitative high-throughput screening: a titration-based approach that efficiently identifies biological activities in large chemical libraries. Proc Natl Acad Sci. 1;103(31):11473-8. 2006. PMID: 16864780 [5] Quinn et al. A chemiluminescence-based method for identification of histone lysine methyltransferase inhibitors. Mol Biosyst 6(5): 782-8. 2010. PMID: 20567762 [6] Baell,Holloway. New substructure filters for removal of pan assay interference compounds (PAINS) from screening libraries and for their exclusion in bioassays. J Med Chem. 53(7):2719-40. 2010. PMID: 20131845 NIH Molecular Libraries Probe Production Network [MLPCN] NIH Chemical Genomics Center [NCGC] Structural Genomics Consortium (SGC) NIH Grant: 5U54 MH084681-02
To each well of a 1,536w plate, 2ul of BAZ2B protein (final 50nM) and 1ul biotinylated histone peptide acetylated at Lys14 [b-H3(5-23)K14Ac] (final 50nM) were added in 1x PBS buffer, pH 7.4, containing 0.01% Tween-20, using a nanoliter dispenser. Formation of a protein-peptide complex proceeded at room temperature for 30 min. A Kalypsys pin-tool was employed to transfer 23 nL of library compound solution in DMSO to each well. Following a 30 min incubation of the protein-peptide complex with compounds at room temperature, a mixture of 40 ug/mL each streptavidin-coated donor and nickel chelate acceptor AlphaScreen beads (final 10 ug/mL) were added in a 1ul dispense for a final volume of 4ul. A brief centrifugation followed (1000rpm, 1 min) and were then incubated protected from the light for 20 min at room temperature. Plates were read on an EnVision multilabel plate reader using the 1,536 plate HTS AlphaScreen aperture (excitation time 80 ms, measurement time 240 ms).
Background: qHTS replaces the single test concentration by a dilution series.
As to `CCc1ccc(N(CC)C(=O)CCn2cnc3onc(-c4ccc(F)cc4)c3c2=O)cc1`, the Potency entry was “inactive”.

As for `CCCCc1nnc(NC(=O)CSc2nc(C)cc(=O)[nH]2)s1`, the Potency result was “inactive”.

Turning to `Cc1cnc(NC(=O)c2ccccn2)s1`, the Potency is 35.5 µM (active). The value for `Cc1ccc(Nc2c(-c3ccc(Cl)cc3)nc3sccn23)c(C)c1` was 28.2 µM (active). The value for `Cc1ccc(C(=O)Nc2nc(-c3ccccc3)ns2)cc1` was “inactive”. The value for `COC(=O)Cc1ccc(NC(=S)NCc2ccco2)cc1` was “inactive”; that for `COc1ccc(Cl)cc1NC(=O)CN(C)CC(=O)Nc1ccc2c(c1)OCO2` was “inactive”. Consider `O=C(COc1ccccc1)NCc1ccc2c(c1)CCN2C(=O)c1ccc(F)cc1`, for which the Potency entry was “inactive”. With `O=c1[nH]n2c(=O)c3c([nH]c2c1N=Nc1ccccc1)CCC3`, the Potency is 39.8 µM (active). Turning to `COc1cccc2sc(NNC(=O)c3nc4ccccc4s3)nc12`, the Potency was 35.5 µM (active). The value for `C/C(=N/NC(=O)c1ccn(C)n1)c1ccncc1` was “inactive”. The value for `Cc1cc(C)cc(-n2ccnc2SCC(=O)Nc2nc3ccccc3s2)c1` was “inactive”; that for `O=C(Nc1nc(-c2ccco2)c(-c2ccco2)s1)c1ccco1` was 44.7 µM (active). The value for `O=C(Nc1nnc(C2CC(=O)N(c3ccc(Cl)cc3)C2)s1)c1ccco1` (stereo unspecified) was “inactive”. As for `CNc1ccc(-c2nc(-c3ccccc3C)no2)cc1[N+](=O)[O-]`, the Potency result is “inactive”.

Consider `Cc1cc(C)c2oc(C(=O)Nc3c(C(=O)Nc4ccccc4)oc4ccccc34)cc(=O)c2c1`, for which the Potency result is “inactive”.

`COc1cc(CN2CCCN(C)CC2)c([N+](=O)[O-])cc1OC`: the Potency result was “inactive”. As to `COc1cccc(OC)c1C(=O)NC(=S)NCc1ccco1`, the Potency is 79.4 µM (active). The value for `CCOc1ccc(C2CC(=O)c3c([nH]c(C(=O)OCc4ccccc4)c3C)C2)cc1` (stereo unspecified) was “inactive”; that for `S=c1[nH]nc(-c2ccco2)n1/N=C/c1ccc(Br)s1` was 70.8 µM (active); that for `O=C1CC(c2ccc(F)cc2F)c2cc3c(cc2N1)OCO3` (stereo unspecified) was “inactive”. The value for `CCn1c(CN2CCC(C)CC2)nc2cc(NC(=O)c3ccccc3[N+](=O)[O-])ccc21` was “inactive”; that for `Cc1ccc(-n2[nH]c(C)c(/C=N/N3C(=O)c4cccc5cccc(c45)C3=O)c2=O)cc1` was “inactive”. The value for `COc1ccc(Br)cc1CNC(=O)c1cc(=O)[nH]c2ccc(S(=O)(=O)N3CCCC3)cc12` was “inactive”.

In the case of `CCn1c(SCC(=O)c2ccc3ccccc3c2)nnc1-c1cccs1`, the Potency result was “inactive”.

In the case of `C=C(C)C(=O)Nc1cccc(C2=NOC3(C2)C[C@H](C(N)=O)N(C(=O)C(c2ccccc2)c2ccccc2)C3)c1` (stereo partly specified), the Potency was 25.1 µM (active). The value for `CC(C)(C)OC(=O)NCCCCCNC(=O)c1nc[nH]c1C(=O)NCc1ccccc1` was “inactive”; that for `COc1cccc(C(=O)N(Cc2cccc(Cl)c2)Cc2ccco2)c1` was “inactive”. The value for `O=C(N/N=C/c1ccccn1)C12CC3CC(CC(C3)C1)C2` was “inactive”; that for `Cc1ccccc1OCCSc1nc2ccc(NC(=O)c3ccco3)cc2s1` was “inactive”; that for `O=C(c1cccs1)N(C(=O)c1cccs1)c1ccccn1` was “inactive”. Regarding `O=c1[nH]c2cc(Br)ccc2n2cccc12`, the Potency entry was “inactive”. The value for `COc1ccc(N2CCN(C(=O)C3CCN(C(=O)c4ccccc4Cl)CC3)CC2)cc1` was “inactive”; that for `CCOc1cccc2c1N[C@@H](c1ccc(C(=O)O)cc1)[C@H]1CC=C[C@@H]21` was 15.8 µM (active); that for `CCC1=NN2C(=N)/C(=C/c3cc(C)n(-c4ccccc4)c3C)C(=O)N=C2S1` was “inactive”. For the compound `Cc1c(C(=O)NCc2ccccc2Br)oc2ccc3c(c12)C(=O)CC(C)(C)O3`, the Potency result is “inactive”. Regarding `NNc1nc2c(Cl)cccc2s1`, the Potency is 44.7 µM (active).

Turning to `COc1cc(C(=O)NCCS(=O)(=O)N2CCN(c3ccccc3)CC2)cc(OC)c1OC`, the Potency entry is “inactive”. On to `Cc1cccc(N2CCN(C(=O)c3cnc(N4CCCC4)nc3C)CC2)c1C`, for which the Potency entry was “inactive”. The value for `CCOc1ccc2[nH]c(C(=O)N/N=C/c3cccc(OC)c3OC)cc2c1` was “inactive”.

Consider `CCOc1ccc(-c2cc(C)n3nc(C(=O)Nc4ccc(C)c(C)c4)cc3n2)cc1`, for which the Potency result is “inactive”. With `CC(NC(=O)c1cc2c(=O)n3ccccc3nc2n(C(C)C)c1=N)c1ccccc1` (stereo unspecified), the Potency entry is “inactive”. The value for `N#Cc1c2c(c(-c3ccccc3)[nH]c1=O)CCCC2` was “inactive”; that for `O=C(NCC(c1ccc(Cl)cc1)N1CCOCC1)c1ccccc1F` (stereo unspecified) was “inactive”. With `CCN1/C(=C/C(=S)Nc2ccccc2)Sc2ccccc21`, the Potency is 22.4 µM (active). The value for `CCOc1ccc(/C=C2\SC(=S)N(NC(=O)c3ccncc3)C2=O)cc1OC` was “inactive”; that for `CSc1nc(=O)c2c(n1C)NC(=O)CC2c1ccccc1OC(C)C` (stereo unspecified) was “inactive”. The value for `Cc1cc(Br)ccc1NC(=S)NC1CCCC1` was “inactive”; that for `COc1ccc(/C=C/c2noc(-c3ccccc3O)n2)cc1OC` was “inactive”; that for `COc1cc2cc(C(=O)N/N=C/c3cccc(OC)c3OC)[nH]c2cc1OC` was “inactive”. The value for `Cc1cc2[nH]ncc2cc1NC(=S)NC(=O)c1ccccc1` was “inactive”.
